Where “and” joins values, the source holds several entries; their conditions need not be identical. Identical values can stand only once. In all, about 16,000 compounds went through this assay and about 5,700 (36%) were called active. About 24% were inconclusive and are not listed. Calls come from the whole dose curve; as a rule, active = well fitted curve in the direction sought with a large enough effect; inconclusive = small, poorly fitted or top-dose-only effect, or effect the other way; inactive = no such curve, though single readings can be large or run the other way. This is one part of the list.
target: Cytochrome P450 1A2 (Homo sapiens) (UniProt P05177); assay: Cytochrome panel assay with activity outcomes; conditions: recombinant CYP, pro-luciferin dealkylation, luminescence, p450-cyp1a2; series mostly up to 57.1 µM; activity, negative = inhibition: at the top concentration
Sequence (P05177 whole entry, looked up): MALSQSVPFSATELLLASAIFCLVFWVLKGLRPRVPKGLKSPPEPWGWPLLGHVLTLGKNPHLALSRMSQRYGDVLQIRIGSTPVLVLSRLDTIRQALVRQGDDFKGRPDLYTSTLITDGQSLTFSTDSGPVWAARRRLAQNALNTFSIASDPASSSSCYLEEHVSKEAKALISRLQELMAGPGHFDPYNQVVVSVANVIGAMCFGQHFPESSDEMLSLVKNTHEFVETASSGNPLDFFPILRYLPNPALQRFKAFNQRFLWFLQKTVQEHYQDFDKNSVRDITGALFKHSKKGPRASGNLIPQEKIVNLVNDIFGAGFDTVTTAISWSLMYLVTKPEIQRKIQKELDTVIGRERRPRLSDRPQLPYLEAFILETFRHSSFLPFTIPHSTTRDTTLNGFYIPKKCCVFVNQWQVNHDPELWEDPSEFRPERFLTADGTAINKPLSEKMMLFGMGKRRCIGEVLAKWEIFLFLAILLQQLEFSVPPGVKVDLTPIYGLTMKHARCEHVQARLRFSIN
% is set by controls: 0 for no effect and ±100 for the full control effect.

Row | Compound | AC50 | activity, negative = inhibition
1 | O=C(O)c1ccc(CNCc2ccccc2)cc1 |  | -10.8% [at 11.4 µM] (inactive)
2 | Nc1nc(-c2ccccc2)c(-c2ccccc2)s1 | 2.82 µM (active) | 
3 | O=C(O)C1(Nc2ccc(Cl)cc2)CCCC1 |  | -2.69% [at 11.4 µM] (inactive)
4 | Cc1ccc(/C=N\Nc2nc3ccc(Cl)cc3[nH]2)o1 | 2 µM (active) | 
5 | COC(=O)Cn1c(=O)c2c(nc(Br)n2Cc2ccccc2Cl)n(C)c1=O |  | -11.9% (inactive)
6 | CCn1nnnc1SCC(=O)c1ccc2c(c1)OCCO2 | 8.91 µM (active) | 
7 | CCOc1cc2[nH]c(=O)n(CCC(=O)NCc3ccc(OC)cc3)c(=O)c2cc1OCC |  | -12.3% (inactive)
8 | C=CCNCCCCOc1c(Cl)cc(C)cc1Br | 0.2 µM (active) | 
9 | CCC/C=C(\CCC)C(NS(=O)(=O)c1cccs1)c1ccc(C(=O)OC)cc1 (stereo not given) | 12.6 µM (active) | 
10 | Nc1nnnn1/N=C\c1ccc(Cl)c([N+](=O)[O-])c1 | 5.01 µM (active) | 
11 | Cc1cc(-c2c(C)[nH]n(-c3ccccc3)c2=O)n(-c2ccccc2)n1 |  | -7.47% (inactive)
12 | N#Cc1cc(N)ccc1Sc1ccc(Cl)cc1 | 1.78 µM (active) | 
13 | Cc1cc(N)n(-c2ccc3ccccc3c2)n1 | 2 µM (active) | 
14 | CCOc1[nH]n(-c2ccc(Cl)cc2)c(=O)c1C=Nc1ccc(Cl)cc1 | 2.82 µM (active) | 
15 | CC(C)n1nnnc1SCC(=O)c1ccc2c(c1)OCCO2 | 5.01 µM (active) | 
16 | O=C(O)c1nn(-c2ccccc2-c2n[nH]c(=O)[nH]c2=O)c(=O)[nH]c1=O |  | -21.2% [at 11.4 µM] (inactive)
17 | O=C(O)c1nc(-c2ccccc2)[nH]c1C(=O)O | 1 µM (active) | 
18 | COC(=O)c1cc(-c2ccccc2)sc1NC(=O)CN1C(=O)c2ccccc2C1=O | 0.708 µM (active) | 
19 | O=C1CCCCC(=O)c2ccccc2N1 |  | -0.404% (inactive)
20 | Cc1cc(C)n2nc(SCN3C(=O)c4ccccc4C3=O)nc2n1 |  | 18.7% [at 11.4 µM] (inactive)
21 | CN(C)c1ccc(-c2nc(-n3ccnc3)c3ccccc3n2)cc1 | 0.316 µM (active) | 
22 | O=C(O)c1ccc(C(=O)Nc2cccc3ccccc23)c(C(=O)O)c1 |  | -6.15% [at 2.29 µM] (inactive)
23 | CC(Oc1ccc(-c2ccccc2)c(F)c1)c1ccn(S(=O)(=O)c2ccc(Cl)cc2)n1 (stereo not given) |  | -15.3% (inactive)
24 | COc1ccc([C@@H](Nc2ncccn2)c2cc3c(cc2O)OCO3)cc1 |  | -14.3% [at 2.29 µM] (inactive)

Row | Compound | AC50 | activity, negative = inhibition
25 | O=[N+]([O-])c1cc(Cl)cc2c1nc(NCCO)c1ccccc12 | 0.02 µM (active) | 
26 | Cc1ccc(/C=N/NC(=O)c2cccs2)cc1[N+](=O)[O-] | 2.24 µM (active) | 
27 | Nc1ccc(Sc2cnn(-c3ccccc3)c(=O)c2Cl)cc1 | 5.01 µM (active) | 
28 | NC(=O)NC(=O)CSc1nnc(-c2ccco2)n1Cc1ccccc1 |  | 3.98% (inactive)
29 | CCn1c(CC(=O)Nc2ccc(C)cc2)nnc1SCC(=O)NCCc1ccccc1 |  | 12.5% (inactive)
30 | Cn1c([N+](=O)[O-])cnc1CN1CCN(CCO)CC1 |  | 9.16% [at 2.29 µM] (inactive)
31 | CCCCN1CCCC[C@H]1C(=O)Nc1c(C)cccc1C | 5.01 µM (active) | 
32 | CN1c2ccccc2Oc2c(c(=O)n(C)c(=O)n2C)C1c1cccc([N+](=O)[O-])c1 (stereo not given) |  | -15.5% (inactive)
33 | CN(C)c1ccc(-c2nc(N3CCNCC3)c3ccccc3n2)cc1 | 10 µM (active) | 
34 | COc1cc(NC(=O)COC(=O)c2nc3nc(C)cc(C)n3n2)cc(OC)c1 | 14.1 µM (active) | 
35 | COc1cccc(-c2nccc(-n3ccnc3)n2)c1 | 0.0316 µM (active) | 
36 | CCn1c(SCC(=O)Nc2sc3c(c2C#N)CCC(C(C)(C)C)C3)nnc1-c1ccco1 (stereo not given) |  | -14.1% (inactive)
37 | CNC(=S)NNC(=O)COc1ccccc1C | 15.8 µM (active) | 
38 | O=C(Nc1ncc(Cc2cccc(Cl)c2)s1)c1cccs1 | 1.58 µM (active) | 
39 | COC(=O)CCC(=O)Nc1cccc(C(=O)Nc2cccc(Cl)c2)c1 | 4.47 µM (active) | 
40 | Cc1ccc(C(=O)COC(=O)c2ccc3c(c2)C(=O)N(c2cccc4ncccc24)C3=O)cc1C |  | -1.92% (inactive)
41 | CCCC[C@]1(C2CCCC2)Cc2cc(OCC(=O)O)c(Cl)c(Cl)c2C1=O |  | -9.78% (inactive)
42 | O=C1NCC2=C1C(c1ccc(Br)cc1)Nc1ccccc1N2 (stereo not given) | 17.8 µM (active) | 
43 | O=C1Nc2ccccc2C(O)(C(=O)NCc2ccc3c(c2)OCO3)N1c1ccc(Cl)c(Cl)c1 (stereo not given) |  | 25% (inactive)
44 | CCSc1nnc(NC(=O)Cc2ccccc2OC)s1 |  | -9.79% (inactive)
45 | Cn1ncc2c(Nc3cccc(C(=O)O)c3)ncnc21 | inactive | 
46 | O=C(COc1ccc(Cl)cc1Cl)N/N=C/CCc1ccccc1 | 1 µM (active) | 
47 | CCc1ccc(C(=O)CN(C#N)c2nc(C)cc(C)n2)cc1 | 15.8 µM (active) | 
48 | COc1cc2cc3c(N)c(C(=O)Nc4sc(C)c(C)c4C#N)sc3nc2cc1OC |  | -27.6% (inactive)

Row | Compound | AC50 | activity, negative = inhibition
49 | Cn1c(=S)c2[nH]c(SCCCc3ccccc3)nc2n(C)c1=O | 3.16 µM (active) | 
50 | O=C(c1cnccn1)N1CCC2(CC1)CN(Cc1nccs1)C2 |  | 3.68% (inactive)
51 | COc1ccc(C(=O)N2CCC3(CC2)CN(c2ccncc2)C3)cc1 |  | -5.39% (inactive)
52 | CN1CCN(CCCNC(=O)C2CCN(c3nnc(-n4cccc4)s3)CC2)CC1 |  | -5% (inactive)
53 | COc1ncc2nc(-c3ccccc3)c(=O)n(-c3ccccc3)c2n1 | 2 µM (active) | 
54 | O=C(CCC(=O)Nc1ccccc1)NNC(=O)c1cccs1 |  | -23.3% (inactive)
55 | COc1ccc(-n2c(=O)c(-c3cn(C)c4ccccc34)nc3cnc(N4CCNCC4)nc32)cc1 | 15.8 µM (active) | 
56 | C=CCNC(=O)c1ccc(Cn2c(=S)[nH]c3cc4c(cc3c2=O)OCO4)cc1 | 8.91 µM (active) | 
57 | Cc1noc(C)c1C(=O)N1CCC[C@@]2(CCN(Cc3cc(C(F)(F)F)cc(C(F)(F)F)c3)C2)C1 |  | 16.9% (inactive)
58 | Brc1ccc(-c2nnc(-c3ccccc3)c(N3CCSCC3)n2)cc1 | 1.26 µM (active) | 
59 | Cc1ccccc1Cn1nc(C)c(NC(=O)c2sc3ccccc3c2Cl)c1C | 2.24 µM (active) | 
60 | CCc1sc(N(C(=O)Cc2ccccc2)c2cccc(F)c2)nc1-c1ccc(C)cc1 |  | -5.51% (inactive)
61 | COC(=O)c1[nH]c2cc(OC)ccc2c1NC(=O)CCN1CCSCC1 | 1.41 µM (active) | 
62 | CC1(C)CC(=O)c2cnc(N)nc2C1 |  | 3.27% (inactive)
63 | Cc1cc(C)c2nc3c(c([C@H](O)[C@@H]4CCCCN4)c2c1)CC/C3=C/c1ccc(Cl)cc1 |  | -20.6% [at 11.4 µM] (inactive)
64 | CN(C)c1ncnc2ccc(-c3ccccc3C(F)(F)F)cc12 | 0.631 µM (active) | 
65 | O=C(Nc1cccc2cccnc12)[C@@H]1[C@@H](C(=O)O)[C@H]2CC[C@@H]1O2 |  | -11% [at 11.4 µM] (inactive)
66 | Cc1ccccc1C(=O)NNC(=O)c1ccoc1C |  | -5.51% (inactive)
67 | CC(C)(C)c1nc(SCC(=O)Nc2ccc(N3CCOCC3)cc2)c2ccccc2n1 |  | -25.2% (inactive)
68 | Cc1ccc(C(=O)N/N=C/c2nc3ccccc3n2C)cc1 | 7.08 µM (active) | 
69 | O=C(O)CSCCc1ccccc1 |  | -15.5% [at 11.4 µM] (inactive)
70 | CC1(C)OC(C(N)=O)C(C(N)=O)O1 (stereo not given) |  | -21.8% (inactive)
71 | Brc1ccc(C2=Nn3c(nnc3-c3cccnc3)SC2)s1 | 5.01 µM (active) | 
72 | O=S(=O)(c1ccccc1S(=O)(=O)N1CCCCC1)N1CCCCC1 |  | -15.2% (inactive)

Row | Compound | AC50 | activity, negative = inhibition
73 | CC(C)NC(=O)N1CC[C@@]2(CCCN(C(=O)c3csnn3)C2)C1 |  | -3.33% (inactive)
74 | O=C(CCc1nc(-c2ccccc2)c(-c2ccccc2)o1)OCc1ccc(Cl)cc1 | 14.1 µM (active) | 
75 | NCCCc1c(-c2ccccc2)nc(N)[nH]c1=O |  | 9.63% [at 11.4 µM] (inactive)
76 | CN(Cc1ccccc1)c1nc(-c2ccc([N+](=O)[O-])cc2)nc2ccccc12 | 1.58 µM (active) | 
77 | C=C1c2cccc(O)c2C(O)=C2C(=O)[C@@]3(O)C(O)=C(C(N)=O)C(=O)[C@@H](N(C)C)[C@@H]3[C@@H](O)[C@H]12 |  | -1.08% [at 25.6 µM] (inactive)
78 | c1ccc2c(N3CCNCC3)nc(-c3ccc4c(c3)OCO4)nc2c1 | 12.6 µM (active) | 
79 | O=C(O)CC(O)C(=O)O (stereo not given) |  | -6.27% (inactive)
80 | O=C(O)Cn1c(-c2ccccc2)nc2ccccc21 |  | -14.9% (inactive)
81 | O=C(COc1ccc(Cl)cc1)NCCC1=CCCCC1 | 11.2 µM (active) | 
82 | COc1ccccc1-c1nc(NCc2cnc(C)cn2)c2ccccc2n1 | 5.01 µM (active) | 
83 | CCOC(=O)N1CCC(NC(=O)CCC(=O)N2CC(C)Oc3ccc(C)cc32)CC1 (stereo not given) |  | -20.3% (inactive)
84 | CC(=O)OC[C@H]1O[C@@H](O/N=C\[C@@H](C)[C@H](OCc2ccccc2)C(C)C)[C@H](OC(C)=O)[C@@H](OC(C)=O)[C@H]1OC(C)=O |  | -8.7% [at 11.4 µM] (inactive)
85 | Cc1noc(C)c1C(=O)N1CCC[C@@]2(CCN(C(=O)NC(C)C)C2)C1 |  | -23.1% (inactive)
86 | CN(CCCNC(=O)c1ccc(/C=N/O)nc1)CCCN(C)Cc1ccccc1 |  | 2.39% (inactive)
87 | CN(C)C(=O)c1ccc(-c2nc(NCc3cccs3)c3ccccc3n2)cc1 | 12.6 µM (active) | 
88 | O=[N+]([O-])c1ccc(Cl)c(/C=N/N2CCN(Cc3ccccc3)CC2)c1 | 2.51 µM (active) | 
89 | COc1ccc(NC(=O)N2CCCC3(CCN(C(=O)c4csnn4)CC3)C2)cc1 |  | -11.7% (inactive)
90 | O=C(CC(c1ccccc1)c1ccccc1)Nc1ccc2c(c1)OCCO2 | 10 µM (active) | 
91 | CC(Oc1ccc(Cl)cc1Cl)C(=O)/C=C/N(C)C (stereo not given) | 7.08 µM (active) | 
92 | CCN1CCCCC(=N/O)/C(=N/O)CCCC1 |  | -9.97% [at 11.4 µM] (inactive)
93 | CCC(Sc1nc2cc3c(cc2c(=O)n1Cc1ccco1)OCO3)C(=O)Nc1ccccc1OC (stereo not given) |  | -13.9% (inactive)
94 | CS(=O)(=O)N1CCC2(CCCN(c3ccncc3)C2)CC1 |  | -11.4% (inactive)
95 | COC(=O)C/C=C\[C@@H](C)[C@@H](/C=N\O[C@@H](C)c1cn([C@H](CO)Cc2ccccc2)nn1)OC |  | -11.5% [at 11.4 µM] (inactive) and 12.6% [at 11.4 µM] (inactive)

From PubChem BioAssay AID1851 (National Center for Advancing Translational Sciences (NCATS), 2009)
